Test results reported in PubChem BioAssay (NCI).
Compounds without any hit were thinned out: in the full panel of roughly 83,000, 20% have a hit.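 Plates (96-well) were seeded with cells, treated with compound at one concentration, and incubated for 48 hours before percent growth was determined.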 The source made the active and inactive calls. Rule for the calls: active = growth percent below 10; inactive = the rest.

Key:
Assay in all cases: NCI-60 one-dose screen, 48 h (100 = growth as untreated, 0 = no growth, -100 = all killed)
Settings in all cases: 10 µM unless noted
T-47D breast = test system: T-47D breast
BT-549 breast = test system: BT-549 breast
MDA-MB-435 melanoma = test system: MDA-MB-435 melanoma
SW-620 colon = test system: SW-620 colon
MCF7 breast = test system: MCF7 breast
HCT-116 colon = test system: HCT-116 colon
HCC-2998 colon = test system: HCC-2998 colon
KM12 colon = test system: KM12 colon
MDA-MB-468 breast = test system: MDA-MB-468 breast

Measured: growth

COc1ccc(NC(=O)N/N=C/c2c[nH]c3ccccc23)cc1
inactive: T-47D breast 43.3% | BT-549 breast 19.1% | SW-620 colon 25% | MCF7 breast 16.8% | HCT-116 colon 21.5% | HCC-2998 colon 44.3% | KM12 colon 24.7% | MDA-MB-468 breast 16.4%
active: MDA-MB-435 melanoma -26.1%

C/C(=N/O)c1ccc(NC(=O)CSc2nnc(-c3ccc(-c4nc5ccc(Cl)cc5[nH]4)cc3)o2)cc1
active: MDA-MB-435 melanoma -32.9% | SW-620 colon -54.9% | MCF7 breast 3.95% | HCT-116 colon 4.71% | KM12 colon 2.42%
inactive: T-47D breast 11.8% | BT-549 breast 14.2% | HCC-2998 colon 71.2% | MDA-MB-468 breast 64.9%

COc1ccc2[nH]c(=O)cc(-n3ncc(C(=O)/C=C/c4cc(OC)c(OC)c(OC)c4)c3C)c2c1
active: T-47D breast 5.38% | BT-549 breast -57.2% | MDA-MB-435 melanoma 1.51% | SW-620 colon -51.9% | MCF7 breast 1.39% | HCT-116 colon -52.9% | HCC-2998 colon -93.9% | KM12 colon -37.2% | MDA-MB-468 breast -71.1%

O=C(Nc1ccc(-c2ccc3c(c2)NC(=O)/C3=C\c2ccc[nH]2)cc1)Nc1ccc(Cl)c(C(F)(F)F)c1
inactive: T-47D breast 16.5% | SW-620 colon 27.6% | HCC-2998 colon 48.4% | KM12 colon 22.3%
active: BT-549 breast 5.89% | MDA-MB-435 melanoma 3.54% | MCF7 breast 3.21% | HCT-116 colon 2.62% | MDA-MB-468 breast -18.4%

N#CC1=C(c2ccco2)Nc2c(c(-c3ccccc3)nn2-c2ccccc2)C12C(=O)Nc1ccc(Br)cc12 (stereo not given)
inactive: T-47D breast 48.5% | BT-549 breast 70.4% | MDA-MB-435 melanoma 59.8% | SW-620 colon 46.3% | MCF7 breast 39.8% | HCC-2998 colon 91.8% | KM12 colon 66.4% | MDA-MB-468 breast 66.6%
active: HCT-116 colon 5.08%

S=C(Nc1ccc(OCc2nc3ccc(Cl)cc3[nH]2)cc1)NC1CCCCC1
inactive: T-47D breast 17.3% | BT-549 breast 13.5%
active: MDA-MB-435 melanoma -10.4% | SW-620 colon -7.01% | MCF7 breast 0.799% | HCT-116 colon -31.6% | HCC-2998 colon -69.5% | KM12 colon -12.5% | MDA-MB-468 breast -30.8%

COc1cccc2nc(Nc3cccc(NC(=O)c4ccc(CN5CCN(C)CC5)c(C(F)(F)F)c4)c3)ccc12
active: T-47D breast -75.9% | BT-549 breast -93.7% | MDA-MB-435 melanoma -98.1% | SW-620 colon -92.8% | MCF7 breast -79.2% | HCT-116 colon -66.9% | HCC-2998 colon -96.8% | KM12 colon -51.1% | MDA-MB-468 breast -97.2%

COC(=O)c1c(C(=O)OC)c2c3ccccc3c3ccccc3n2c1C(=O)C(C)(C)C
inactive: T-47D breast 46.4% | BT-549 breast 62.5% | MDA-MB-435 melanoma 83.2% | SW-620 colon 100% | MCF7 breast 73% | HCT-116 colon 59% | HCC-2998 colon 85.6% | KM12 colon 62.5% | MDA-MB-468 breast 54.1%

CCCCCCCCc1ccc(C(=O)Nc2ccc(C)cc2C(=O)O)cc1
inactive: T-47D breast 94% | BT-549 breast 104% | MDA-MB-435 melanoma 104% | SW-620 colon 103% | MCF7 breast 85.2% | HCT-116 colon 75.5% | HCC-2998 colon 106% | KM12 colon 50.3% | MDA-MB-468 breast 70.5%

COc1ccc(N=Nc2c(N)nn3c(-c4cc5ccccc5oc4=O)ccnc23)cc1
inactive: T-47D breast 53.2% | BT-549 breast 29.5% | MDA-MB-435 melanoma 75.5% | SW-620 colon 31.3% | MCF7 breast 29% | HCT-116 colon 37.9% | HCC-2998 colon 38.1% | KM12 colon 51.1% | MDA-MB-468 breast 24.7%

CN1C(=O)/C(=C/c2ccco2)S/C1=N/c1nccs1
active: MDA-MB-468 breast -13.2%
inactive: T-47D breast 65.9% | BT-549 breast 112% | MDA-MB-435 melanoma 107% | SW-620 colon 106% | MCF7 breast 33.7% | HCT-116 colon 95.2% | HCC-2998 colon 107% | KM12 colon 98%

COc1ccc(N=Nc2c(N)nn3c(-c4cc5cc(Br)ccc5oc4=O)ccnc23)cc1
active: BT-549 breast -2.5% | MDA-MB-468 breast -22.7%
inactive: T-47D breast 10.8% | MDA-MB-435 melanoma 54.2% | SW-620 colon 56.1% | MCF7 breast 26.4% | HCT-116 colon 23.8% | HCC-2998 colon 20.2% | KM12 colon 36.1%

N#Cc1c(-c2ccc(F)cc2)nc(SCc2ccccc2)nc1N1CCNCC1
active: T-47D breast -75.9% | BT-549 breast -97.4% | MDA-MB-435 melanoma -83.6% | SW-620 colon -78.7% | MCF7 breast -84.7% | HCT-116 colon -96.9% | HCC-2998 colon -64.6% | KM12 colon -84.3% | MDA-MB-468 breast -64.3%

C=CCSc1nnc(-c2ccc(-c3nc4ccc(Cl)cc4[nH]3)cc2)o1
inactive: T-47D breast 68.4% | BT-549 breast 22.6% | SW-620 colon 27.8% | MCF7 breast 25.1% | HCT-116 colon 29.5% | HCC-2998 colon 83.4% | KM12 colon 34.6% | MDA-MB-468 breast 28.6%
active: MDA-MB-435 melanoma -22.5%

CCC(=O)c1cc(C(=O)OC)c2ccc3c4ccccc4ccc3n12
inactive: T-47D breast 75.8% | BT-549 breast 112% | MDA-MB-435 melanoma 93.6% | SW-620 colon 84.4% | MCF7 breast 80.5% | HCT-116 colon 35% | HCC-2998 colon 99.8% | KM12 colon 84.7% | MDA-MB-468 breast 83.6%

COc1cc(-c2ccc3ncnc(N4CCc5ccc(Cl)cc54)c3c2)cnc1Cl
inactive: MDA-MB-435 melanoma 32.8% | SW-620 colon 17.4% | HCC-2998 colon 28% | KM12 colon 33.2%
active: T-47D breast 8.82% | BT-549 breast 5.89% | MCF7 breast 3.58% | HCT-116 colon 8.7% | MDA-MB-468 breast -16.8%

COc1cc2cc(C(=O)N3C[C@@H](CCl)c4c3cc(OC(=O)N(C)CCSSCCN3CCOCC3)c3ccccc43)[nH]c2c(OC)c1OC
active: T-47D breast -6.52% | BT-549 breast -58.5% | MDA-MB-435 melanoma -41.2% | SW-620 colon 6.21% | MCF7 breast -33.5% | HCT-116 colon -12.9% | HCC-2998 colon -58.7% | KM12 colon -31.1% | MDA-MB-468 breast -77.3%

O=C(c1ccc(Cl)cc1)C1[C@H](c2ccccc2Cl)[C@@H](c2ccccc2)NC12C(=O)Nc1ccc(Cl)cc12 (stereo not given in full)
active: T-47D breast -71.1% | BT-549 breast -87.2% | MDA-MB-435 melanoma -87.5% | SW-620 colon -61.5% | MCF7 breast -37.7% | HCT-116 colon -89.3% | HCC-2998 colon -85.6% | KM12 colon -48% | MDA-MB-468 breast -52.5%

COc1ccc2c(c1)C(=O)N(C)C2C1c2c(cc3c(c2OC)OCO3)CCN1C (stereo not given)
active: MDA-MB-435 melanoma -21.1% | MDA-MB-468 breast 8.46%
inactive: T-47D breast 56.3% | BT-549 breast 68.5% | SW-620 colon 23.9% | MCF7 breast 14.7% | HCT-116 colon 27.5% | HCC-2998 colon 63.2% | KM12 colon 15.9%

COc1cccc(-c2ccc(/C=N/NC(=O)c3[nH]c4ccc(Br)cc4c3-c3ccccc3)s2)c1
active: BT-549 breast -26.9% | MDA-MB-435 melanoma -51.3% | MCF7 breast 1.38% | HCT-116 colon -27.5% | HCC-2998 colon 5.11% | KM12 colon -14.2% | MDA-MB-468 breast 7.16%
inactive: T-47D breast 52.9% | SW-620 colon 20.4%
